Data as given in PubChem BioAssay AID2599 (Sanford-Burnham Center for Chemical Genomics, 2010).
The campaign covered roughly 330,000 compounds. About 5,800 (1.8%) were called active.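 The calls were made as follows: active = inhibition above about 50% at the single tested dose (limit read from the data); inactive = the rest.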 For the sample, actives were picked, then their nearest neighbours and some compounds at random.

Each molecule was assayed against Sentrin-specific protease 6 (Homo sapiens) (UniProt Q9GZR1) (assay: inhibition of human SENP6 catalytic domain – biochemical, luminescence, uHTS, primary screen (AID 2599;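 also: plate controls were DMSO wells with enzyme for no effect and DMSO wells lacking enzyme for full effect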)). Details: Recombinant SENP6 catalytic domain, aminoluciferin luminescence; at 10 µM; stronger effect = higher value.
Chain of Sentrin-specific protease 6 (Homo sapiens) (Q9GZR1 628-1112 limits assumed): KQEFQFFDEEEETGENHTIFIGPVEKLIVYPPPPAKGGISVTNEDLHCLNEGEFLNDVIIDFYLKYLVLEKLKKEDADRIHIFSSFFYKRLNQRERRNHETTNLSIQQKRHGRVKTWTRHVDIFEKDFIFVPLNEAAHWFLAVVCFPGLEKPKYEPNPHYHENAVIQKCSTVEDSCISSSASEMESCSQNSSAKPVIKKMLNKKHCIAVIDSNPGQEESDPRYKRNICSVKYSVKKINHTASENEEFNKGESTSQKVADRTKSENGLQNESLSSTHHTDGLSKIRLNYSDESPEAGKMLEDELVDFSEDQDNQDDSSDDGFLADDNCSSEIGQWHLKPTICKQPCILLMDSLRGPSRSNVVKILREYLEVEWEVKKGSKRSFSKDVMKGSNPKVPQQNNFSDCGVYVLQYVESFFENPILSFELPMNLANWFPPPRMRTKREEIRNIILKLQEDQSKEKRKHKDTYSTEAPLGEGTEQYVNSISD

inhibition, active:
COc1ccc2occ(C(=O)c3ccc(N=C(C)N(C)C)cc3)c2c1 62.1%
O=C(Nc1ccncc1)c1cc2ccccc2o1 63.5%
O=C(CSC(=S)N1CCOCC1)c1ccccc1 60.8%
O=C(Nc1ccccc1F)c1ccc2c(c1)OCO2 71.4%
O=C(OCc1ccccc1F)c1ccc2c(c1)OCCO2 95.5%
O=C(Nc1ccc(Cl)cn1)c1ccc2c(c1)OCCO2 76.8%
O=C(COc1ccc2oc3c(c2c1)CCCC3)Nc1ccccn1 56.4%
CC(=O)Nc1ccc(/C=N/NC(=O)c2cccs2)cc1 58.1%
Cn1c(NC(=O)c2ccccc2)nc2ccccc21 75.7%
Cc1ccc(O)c(NC(=O)c2cc(-c3ccco3)on2)c1 62.9%
Cc1cccc(Nc2nc(-c3ccccc3)cs2)n1 93.1%

inhibition, inactive:
COc1ccc(OC)c(S(=O)(=O)Nc2c(C)nn(C)c2C)c1 -2.99%
CC(OC(=O)CN1C(=O)COc2ccccc21)C(=O)NCc1ccc(F)cc1 (centres undefined) -3.56%
Cc1ccc2nc(N3CCN(C(=O)c4ccco4)CC3)sc2c1 -9.94%
Cc1ccc(NS(=O)(=O)c2ccc(-c3coc(C)n3)cc2)c(C)c1 -4.93%
CCCCN(CC)C(=O)C1CCCN(S(=O)(=O)c2cccc3nsnc23)C1 (centres undefined) 8.83%
c1ccc(CCc2nc(-c3ccncc3)no2)cc1 -15.3%
CCOC(=O)C1(Cc2ccccc2C)CCCN(C(=O)CCc2c(C)noc2C)C1 (centres undefined) 9.37%
COCn1c(COc2ccccc2)nc2ccccc21 -7.24%
CCN(CC)CCOCCOc1ccc(Cl)c2ccccc12 -6.66%
CC1(C)Cc2c(sc3nc4n(c(=N)c23)CCCCC4)CO1 -4.65%
Cc1cnc(C(=O)OCC(=O)N2CCc3ccccc32)cn1 0.963%
O=C(Nc1ccc2oc(-c3ccc4ccccc4c3)nc2c1)c1cccs1 -13.1%
CCc1c(C)nc2c(-c3ccccc3)c(C)nn2c1Nc1ccc(NC(C)=O)cc1 -6.24%
CCOC(=O)C1C(c2ccc(OC)c(OC)c2)c2c([nH][nH]c2=O)CC1(C)O (centres undefined) -17.3%
COC1=C(N2CCOCC2)C(=O)c2ccccc2C1=O 44.9%
CC(C)(C)n1nc2c(c1NC(=O)c1cc3ccccc3o1)CSC2 2.49%
O=C1c2ccccc2C(=O)N1CCC#Cc1ccc2cc(C3(O)CCCCC3)oc(=O)c2c1 -5.78%
O=C1COc2ccc(S(=O)(=O)Nc3ccc(OC(F)(F)F)cc3)cc2N1 -6.08%
NC(N)=NCCCc1cn(CC(=O)N2CCNCC2)nn1 -12%
CC(=O)Oc1ccc2c(=O)oc(-c3ccc([N+](=O)[O-])cc3)nc2c1 32.4%
CCn1c(CN2C(=O)CSc3ccccc32)n[nH]c1=S 5.59%
COC(=O)c1ccc(/C=C/c2c(-c3ccc(OC)cc3)sc3ccccc23)cc1 17.2%
CCn1cc(/C=C(\NC(=O)c2cc(OC)c(OC)c(OC)c2)C(=O)N2CCN(C)CC2)c2ccccc21 0.634%
O=C(O)c1ccccc1C(=O)Nc1nc(-c2ccccc2)cs1 -12.1%
Cc1ccc(-c2nc(-c3cccnc3)sc2CC(=O)Nc2ccc(C)c(Cl)c2)cc1 -22%
Cc1cccc(C(=O)Nc2nnc(S(=O)(=O)N3CCCCCC3)s2)c1 33.1%
C=CCC[C@H](Cc1ccc(F)cc1)C(=O)OC[C@H](C)NC(=O)[C@H](CC=C)CC(=O)N(CCO)Cc1ccccc1 -7.07%
CC(C)C(=O)NCC(c1cccs1)S(=O)(=O)c1ccc(F)cc1 (centres undefined) -1.5%
Cc1ccc(NC(=O)CSCC(=O)Nc2sccc2C#N)cc1 0.055%
C=CCN1CCN(C(=O)CCCc2ccccc2)CC1 0.31%
O=C(Nc1ccc2c(c1)OCCO2)c1ccoc1 -9.58%
CC(Oc1cccc(Cl)c1)C(=O)NC1CC(C)(C)NC(C)(C)C1 (centres undefined) 0.854%
CS(=O)(=O)n1nc(-c2ccco2)nc1N 12.1%
O=C(Nc1ccc2c(c1)CCC2)c1cccc(S(=O)(=O)N2CCN(c3ccc(F)cc3)CC2)c1 -2.68%
CCC(C)CN1CCC(CO)(Cc2ccccc2Cl)CC1 (centres undefined) 8.24%
O=C(CCCN1C(=O)/C(=C/c2ccccc2)SC1=S)Nc1ccc(O)cc1 21.3%
Cc1ccc(/C=C(\C#N)C(=O)Nc2cccc3ncccc23)o1 -57.2%
O=C(Nc1cccnc1Cl)c1cc(-c2ccccc2O)on1 17.2%
